This note sets out measurements from PubChem BioAssay (NCI).

Molecules are shown by their SMILES. This is part of a sample that, as a whole, favours compounds with a hit. Of some 83,000 tested, about 20% had one in any assay.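 Single-dose data. Exposure time 48 hours. Values below 10 considered active.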 Unmarked numbers belong to inactive results. Active and inactive are the calls of the source.

This experiment deals with EKVX NSCLC. The experiment is described as follows: NCI-60 one-dose screen, 48 h (100 = growth as untreated, 0 = no growth, -100 = all killed). To be noted: 10 µM unless noted. The procedure: Growth inhibition of the EKVX human Non-Small Cell Lung tumor cell line is measured as a screen for anti-cancer activity. Cells are grown in 96 well plates and exposed to the test compound for 48 hours. Compounds are tested at a single concentration, which is 10^-5 M for most compounds. The reported endpoint is percent growth (GI% or GIPRCNT), where numbers from 0 - 100% represent growth inhibition, and numbers from -100% - 0 represent cell death. For example, a value of 40 represents 60% growth inhibition. A value of 0 means no net growth occurred over the course of the experiment. A value of -40 indicates 40% of cells at the beginning of the experiment died by the end of the experiment. A value of -100 means all cells are dead at the end of the experiment.
NCI-60 Human Tumor Cell Lines Screen was performed using the standard one-dose NCI protocol, which is described in more detail at https://dtp.cancer.gov/discovery_development/nci-60/default.htm.
Compounds with GIPRCNT values below 10 were considered active. Activity score was based on GIPRCNT using the following formula: […]
Score is 0 for GIPRCNT values of 100 or above, 50 for GIPRCNT values of 0, and 100 for GIPRCNT values of -100.
As to `COc1cc(-c2nn(C(C)(C)C)cc2-c2ccnc(NCCCNS(=O)(=O)c3ccc(F)cc3)n2)ccc1Cl`, the growth was 39%. In the case of `CC(=O)C1=C(C)NC(NN)=NC1c1cccc(Cl)c1` (stereo not given), the growth is 96.4%. Consider `CCO/C=N/C1=C(C#N)C(c2ccc(OC)cc2)c2sc3c(C)cccc3c2O1` (stereo not given), for which the growth is 39.9%. `CCN(CC)c1ccc2c(c1)Oc1nc(N)c(C#N)c(N)c1C2Sc1ccc(F)cc1` (stereo not given): the growth is -85.8% (active). For `COC(=O)/C=C/c1c(C2(C)NC(=O)c3ccccc3N2)c(=O)oc2ccc(Cl)cc12` (stereo not given), the growth was 88.3%. Consider `COc1ccc(C2CC(c3ccc(Nc4nc(NCCO)nc(N5CCOCC5)n4)cc3)=Nc3c(N)nc(N)nc3N2)cc1` (stereo not given), for which the growth is 107%. In the case of `COc1cc2nc(Cl)nc(Nc3cccc(C4=Nc5c(N)nc(N)nc5NC(c5ccc(Cl)cc5)C4)c3)c2cc1OC` (stereo not given), the growth was 95.3%. For `CC1=NC2=NN3C(=NN2C(c2ccccc2)=C1)N=NC(c1ccc(Br)cc1)=C3c1ccc(Br)cc1` the value was 96%; for `CC(C)(C)c1ccc(C(=O)Nc2nc3ccc(O)cc3s2)cc1`, 47.5%. Take `Nc1ncc(-c2ccc3ncnc(N4CCc5cc(F)c(F)cc54)c3c2)cn1`: the growth was 18.7%. As to `CCOc1cccc(-c2nc3sccn3c2-c2ccnc(S(C)(=O)=O)n2)c1`, the growth was 101%. As to `O=C(NNc1nc2cc(F)ccc2n2c(CO)ccc12)c1cnccn1`, the growth was 4.53% (active). For the compound `N#Cc1cn(Cc2ccc(Cl)cc2Cl)c(C(=O)c2ccc(Br)cc2)c1N`, the growth was 93.8%.

Regarding `N/C(=N\C(N)=N\c1nc2ccccc2s1)c1ccncc1Cl`, the growth was 52.7%. For `N#Cc1c(-c2cccs2)cc(-c2cnccn2)nc1SCC(=O)Nc1ccc(Br)cc1` the value was 57.6%; for `O=S(=O)(Nc1ccc(I)cc1Cl)c1ccc(-c2cnc(C3CC3)o2)cc1`, 54.2%. As for `CC[C@@H](CO)Nc1ccc2ncc(C#Cc3cncc(C(=O)Nc4ccc(CN5CCN(C)CC5)c(C(F)(F)F)c4)c3)n2n1`, the growth was -9.99% (active). The value for `Cc1cc(C)c(N2C(=O)CC(Nc3ccc(Cl)cc3Cl)C2=O)c(C)c1` (stereo not given) was 102%; that for `CCc1cccc2c3c(sc12)C(c1ccc(Cl)cc1)C(C#N)=C(/N=C/c1ccc(Cl)cc1)O3` (stereo not given) was 45.8%. In the case of `COc1ccc(/C=N/NC2=NC3C(S2)N(C)C(=O)N3C)cc1` (stereo not given), the growth is 38.5%. Take `COc1cccc2cc(-c3cc4ccccc4[nH]3)/c(=N\NC(=O)c3ccc(Cl)cc3)oc12`: the growth was 33.8%. As for `CCNC(=O)N1CCc2cc(OC)c(OCCc3ccc(OC)c(N)c3)cc2C1c1ccc(C)cc1C` (stereo not given), the growth was 44%. With `Cn1ccnc1C(=O)/C=C/c1ccc(CNC(=O)c2ccc(S(F)(F)(F)(F)F)cc2)cc1`, the growth was 40%. Turning to `O=S(=O)(NCCCNc1nccc(-c2[nH]c(-c3ccccc3)nc2-c2ccc(Cl)c(O)c2)n1)c1cccc(F)c1`, the growth is 65.2%. Consider `COc1cc2oc(-c3cccc(NC(=O)c4cc(N)ccc4Cl)c3)cc(=O)c2c(OC)c1OC`, for which the growth was 91.4%. The value for `CC(=O)c1ccc(Nc2nc(SCC(C)C)nc(-c3ccccc3)c2C#N)cc1` was 88.6%. In the case of `COc1cc2nc(Cl)nc(Nc3cccc(C4=Nc5c(N)nc(N)nc5NC(c5ccccc5)C4)c3)c2cc1OC` (stereo not given), the growth is 96.7%. For `Nn1c(N/N=C/c2nc3ccccc3s2)n[nH]c1=S` the value was 64.9%; for `COc1c(N2CC3CCCNC3C2)c(F)cc2c(=O)c(C(=O)N/N=C/c3ccc(N(C)C)cc3)cn(C3CC3)c12` (stereo not given), 86.2%. `N#Cc1c(-c2cccs2)cc(-c2cnccn2)nc1SCC(=O)c1ccc(F)cc1`: the growth was 58.9%.

`CC(C)(C)c1ccc(C(=O)Nc2sc3c(c2C(N)=O)CCC(O)C3)cc1` (stereo not given): the growth is 62.9%. For `CC(=O)c1ccc(Nc2nc(SCC(C)C)nc(-c3ccc(F)cc3)c2C#N)cc1`, the growth was 114%. The value for `C=C1CC[C@@H]2[C@]3(C)COC(c4ccccc4)O[C@@H]3CC[C@@]2(C)[C@@H]1C/C=C1/C(=O)OC[C@H]1O` (stereo not given in full) was 100%; that for `Oc1ccc(CSc2nnc(-c3ccc(Cl)cc3)n2-c2ccccc2)c2cccnc12` was 28.6%. For `N/C(=N\C(N)=N\c1nc2ccccc2s1)c1ccc2ccccc2c1` the value was 47.9%; for `NS(=O)(=O)c1ccc(Nc2nc(N/N=C/CCc3ccccc3)nc(Nc3ccccc3)n2)cc1`, 97.8%; for `Cc1cc(C)c2sc(=O)n(Cc3nnc(SCCC(=O)O)o3)c2n1`, 102%. Turning to `COc1c(N2CC3CCCNC3C2)c(F)cc2c(=O)c(C(=O)N/N=C/c3c[nH]c4ccccc34)cn(C3CC3)c12` (stereo not given), the growth was 105%.

With `CCCn1cnc2c(c1=N)C(c1ccc(F)cc1)c1sc3c(CC)cccc3c1O2` (stereo not given), the growth was 33.4%. For the compound `CN(C)CCCOc1ccc2c(c1)CN(C(=O)c1cc(C(=O)N3Cc4cccc(F)c4C3)ccc1O)C2`, the growth was 103%.
